{
  "source": "PubChem BioAssay (NCI)",
  "note": "Where “and” joins values, the source holds several entries; their conditions need not be identical. Equal values may be shown once. Compounds without any hit were thinned out: in the full panel of roughly 83,000, 20% have a hit.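 Each cell line was grown in a 96-well plate and treated with one concentration of compound for 48 hours. Values below 10 were considered active.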 Some structures have more than one record in an assay (separate samples or runs), and their calls can disagree. Calls of active or inactive are those of the source.",
  "data": [
    {"test_system": "MCF7 breast", "experiment": "NCI-60 one-dose screen, 48 h (100 = growth as untreated, 0 = no growth, -100 = all killed)", "conditions": "1 µM", "experimental": "(§1) Growth inhibition of the MCF7 human tumor cell line is measured as a screen for anti-cancer activity. Cells are grown in 96 well plates and exposed to the test compound for 48 hours. Compounds are tested at a single concentration, which is 10^-5 M for most compounds. The reported endpoint is percent growth (GI% or GIPRCNT), where numbers from 0 - 100% represent growth inhibition, and numbers from -100% - 0 represent cell death. For example, a value of 40 represents 60% growth inhibition. A value of 0 means no net growth occurred over the course of the experiment. A value of -40 indicates 40% of cells at the beginning of the experiment died by the end of the experiment. A value of -100 means all cells are dead at the end of the experiment.\n(§2) NCI-60 Human Tumor Cell Lines Screen was performed using the standard one-dose NCI protocol, which is described in more detail at https://dtp.cancer.gov/discovery_development/nci-60/default.htm.\n(§3) Compounds with GIPRCNT values below 10 were considered active. Activity score was based on GIPRCNT using the following formula: […]\n(§4) Score is 0 for GIPRCNT values of 100 or above, 50 for GIPRCNT values of 0, and 100 for GIPRCNT values of -100.", "values": [
      {"smiles": "CNC(=O)c1cc(Oc2ccc(CC(=O)Nc3cc(C(C)(C)C)nn3C)cc2)ccn1", "growth": "61.4% (inactive)"}
    ]},
    {"test_system": "MCF7 breast", "experiment": "NCI-60 one-dose screen, 48 h (100 = growth as untreated, 0 = no growth, -100 = all killed)", "conditions": "10 µM", "experimental": "as §1, §2, §3, §4", "values": [
      {"smiles": "COc1ccc(Cl)cc1C(=O)NCCc1ccc(S(=O)(=O)NC(=O)NC2CCCCC2)cc1", "growth": "108% (inactive) and 102% (inactive)"},
      {"smiles": "CNC(=O)c1cc(Oc2ccc(CC(=O)Nc3cc(C(C)(C)C)nn3C)cc2)ccn1", "growth": "53.5% (inactive)"},
      {"smiles": "CC#C[C@]1(O)CC[C@H]2[C@@H]3CCC4=CC(=O)CCC4=C3[C@@H](c3ccc4c(c3)OCO4)C[C@@]21C", "growth": "82.2% (inactive)"}
    ]},
    {"test_system": "MCF7 breast", "experiment": "NCI-60 one-dose screen, 48 h (100 = growth as untreated, 0 = no growth, -100 = all killed)", "conditions": "10 µM unless noted", "experimental": "as §1, §2, §3, §4", "values": [
      {"smiles": "O=C1NC(N/N=C\\c2ccccc2)=N/C1=C/c1ccccc1", "growth": "-46% [100 µM] (active) and -100% [100 µM] (active)"},
      {"smiles": "CCN(CC)CCOc1ccc2c(c1)C(=O)c1cc(OCCN(CC)CC)ccc1-2", "growth": "30.1% (inactive) and 7.03% (active)"},
      {"smiles": "O=C1NC(=O)C2(CCc3ccccc32)N1", "note": "(stereo not given)", "growth": "92.9% (inactive) and 110% (inactive)"},
      {"smiles": "Cc1ccc(OCC2OC(n3cnc4nc(N)nc(Cl)c43)CC2Oc2ccc(C)cc2)cc1", "note": "(stereo not given)", "growth": "45.4% [100 µM] (inactive) and -87.9% [100 µM] (active)"},
      {"smiles": "Cc1ccc(C)c(NC(=O)/C(=N\\N)C(c2cnc3ccc([N+](=O)[O-])cc3n2)[N+](=O)[O-])c1", "note": "(stereo not given)", "growth": "50.4% [100 µM] (inactive) and 9.64% [100 µM] (active)"},
      {"smiles": "Cc1nnc(NC/C=C/c2ccccc2)s1", "growth": "98.8% (inactive) and 96.2% (inactive)"},
      {"smiles": "O[C@H]1[C@H](O)[C@@H](Cn2nnc(-c3ccccc3)c2-c2ccccc2)OCO[C@@H]1Cn1nnc(-c2ccccc2)c1-c1ccccc1", "growth": "-62.6% [100 µM] (active)"},
      {"smiles": "O=[N+]([O-])c1ccc(Oc2ccccc2)cc1", "growth": "105% (inactive) and 95.2% (inactive)"},
      {"smiles": "CC(C(=O)O)n1cc(C#N)c(=O)[nH]c1=O", "note": "(stereo not given)", "growth": "101% (inactive) and 93% (inactive)"},
      {"smiles": "OC1CCC(Oc2cccc3cnc(Nc4ccc5nc[nH]c5c4)nc23)CC1", "note": "(stereo not given)", "growth": "5.53% (active) and 17.9% (inactive)"},
      {"smiles": "CC(C)Cc1ccc(C(C)C(=O)NCc2ccc(Cn3c(=O)sn(CCCCl)c3=O)cc2)cc1", "note": "(stereo not given)", "growth": "57.3% (inactive) and -31.3% (active)"},
      {"smiles": "CCN(CC)CCC(CNc1c2ccc([N+](=O)[O-])cc2nc2cc(OC)c(OC)cc12)c1ccccc1", "note": "(stereo not given)", "growth": "-50.2% (active) and -97.5% (active)"},
      {"smiles": "Cc1coc2c1C(OC(=O)C(C)C)C1(C)C(C)CCC(O)C1C2=O", "note": "(stereo not given)", "growth": "21.2% [100 µM] (inactive) and 6.5% [100 µM] (active)"},
      {"smiles": "Nc1cc2c(cc1N)-c1ccccc1C2", "growth": "81.2% (inactive) and 95% (inactive)"},
      {"smiles": "NC(=S)NS(=O)(=O)c1ccc(N)cc1", "growth": "101% (inactive)"},
      {"smiles": "COc1ccc2nc(N/N=C/c3ccc(C)s3)cc(C)c2c1", "growth": "-92.2% [100 µM] (active) and -100% [100 µM] (active)"},
      {"smiles": "Cc1ccc(NC2=N/C(=C/c3ccccc3)C(Cl)=N2)cc1", "growth": "71.3% [100 µM] (inactive) and 75.4% [100 µM] (inactive)"},
      {"smiles": "NC(N)=Nc1ccc(CC(N)C(=O)O)cc1", "note": "(stereo not given)", "growth": "93.7% [12.5 µM] (inactive) and 76.9% [12.5 µM] (inactive)"},
      {"smiles": "O=C(N/N=C/c1ccccc1)N/N=C/c1ccccc1", "growth": "99.1% (inactive) and 102% (inactive)"},
      {"smiles": "CC(=N/N=C/c1ccccn1)/C(C)=N/N=C(C)/C(C)=N/N=C(C)/C(C)=N/N=C(C)/C(C)=N\\N=C\\c1ccccn1", "growth": "84.9% [100 µM] (inactive) and 89.9% [100 µM] (inactive)"},
      {"smiles": "CCN(CC)CCCC(C)N(Cc1ccccc1)CC(O)c1ccc(Cl)cc1", "note": "(stereo not given)", "growth": "105% (inactive) and 99.3% (inactive)"},
      {"smiles": "COc1c(OC)c(OC)c2c(c1OC)c(=O)c1ccccc1n2C", "growth": "65.5% [100 µM] (inactive) and -50% [100 µM] (active)"},
      {"smiles": "COc1ccccc1NC(=O)OCC#CCOC(=O)Nc1ccccc1OC", "growth": "107% (inactive) and 91.8% (inactive)"},
      {"smiles": "COc1ccccc1-c1n[nH]c(-c2ccccc2O)n1", "growth": "61.5% [100 µM] (inactive) and 21.6% [100 µM] (inactive)"},
      {"smiles": "CC1OC(Oc2c(-c3cc(O)c(O)c(O)c3)oc3cc(O)cc(O)c3c2=O)C(O)C(O)C1O", "note": "(stereo not given)", "growth": "77.9% [100 µM] (inactive) and -43.3% [100 µM] (active)"},
      {"smiles": "O=C(O)C1C2C=CC(C2)C1C(=O)O", "note": "(stereo not given)", "growth": "97.4% (inactive) and 5.27% (active) and 104% (inactive)"},
      {"smiles": "COc1cc2c(c3c1c(=O)c1ccccc1n3C)C=C([N+](=O)[O-])C(C)(C)O2", "growth": "9.29% [100 µM] (active) and -100% [100 µM] (active)"},
      {"smiles": "CC1CC(=O)N(N(C)C)C2(C#N)C(=O)N=C(N)C12C#N", "note": "(stereo not given)", "growth": "-67.7% [100 µM] (active) and -64.1% [100 µM] (active)"},
      {"smiles": "CC1=NN(c2ccccc2)C(=O)C1C(=O)c1ccccc1", "note": "(stereo not given)", "growth": "86% (inactive)"},
      {"smiles": "CCOC(=O)c1sc(N)nc1-c1ccccc1", "growth": "100% (inactive)"},
      {"smiles": "CC1=CC(=O)c2ccc(C)cc2C1=O", "growth": "-70.7% [100 µM] (active) and -100% [100 µM] (active)"},
      {"smiles": "NC(=O)NO", "growth": "96.9% (inactive) and 65.2% (inactive)"},
      {"smiles": "CN1CCN(c2ccc3nc(-c4c(N)c5c(F)cccc5[nH]c4=O)[nH]c3c2)CC1", "growth": "14.8% (inactive) and 14.7% (inactive)"}
    ]},
    {"test_system": "MCF7 breast", "experiment": "NCI-60 one-dose screen, 48 h (100 = growth as untreated, 0 = no growth, -100 = all killed)", "conditions": "30 µM", "experimental": "as §1, §2, §3, §4", "values": [
      {"smiles": "CNC(=O)c1cc(Oc2ccc(CC(=O)Nc3cc(C(C)(C)C)nn3C)cc2)ccn1", "growth": "44.4% (inactive)"}
    ]},
    {"test_system": "MCF7 breast", "experiment": "NCI-60 one-dose screen, 48 h (100 = growth as untreated, 0 = no growth, -100 = all killed)", "conditions": "100 µM", "experimental": "as §1, §2, §3, §4", "values": [
      {"smiles": "COc1ccc(Cl)cc1C(=O)NCCc1ccc(S(=O)(=O)NC(=O)NC2CCCCC2)cc1", "growth": "66.1% (inactive)"},
      {"smiles": "CC#C[C@]1(O)CC[C@H]2[C@@H]3CCC4=CC(=O)CCC4=C3[C@@H](c3ccc4c(c3)OCO4)C[C@@]21C", "growth": "-4.09% (active)"}
    ]}
  ]
}
